Some structures have more than one record in an assay (separate samples or runs), and their calls can disagree. Activity calls are given as the source filed them. How the source made its calls: active means hit-call score of the fitted dose curve at least 0.9, where 1 is the maximum; inactive means score below 0.9.

Chain of CCAAT/enhancer-binding protein beta (Homo sapiens) (P17676 whole entry, looked up): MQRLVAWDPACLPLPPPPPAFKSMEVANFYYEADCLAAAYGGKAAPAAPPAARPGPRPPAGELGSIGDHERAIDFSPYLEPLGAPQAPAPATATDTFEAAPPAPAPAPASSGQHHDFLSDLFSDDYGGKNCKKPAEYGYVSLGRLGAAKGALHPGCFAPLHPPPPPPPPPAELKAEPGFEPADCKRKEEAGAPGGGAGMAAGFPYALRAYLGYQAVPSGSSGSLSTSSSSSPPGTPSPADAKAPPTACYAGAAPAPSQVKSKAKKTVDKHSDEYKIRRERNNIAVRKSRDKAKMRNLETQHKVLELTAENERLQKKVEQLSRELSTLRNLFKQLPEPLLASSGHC

The target of this assay is CCAAT/enhancer-binding protein beta (Homo sapiens) (UniProt P17676). Kind of assay: ATG_C_EBP_CIS: Attagene CIS-FACTORIAL HepG2 Assay for human CCAAT/Enhancer Binding Protein (C/EBP) beta (AID 2282927). The conditions noted are these: HepG2 Attagene cis-factorial transcription factor reporter; actives raise or lower the signal. On the procedure:
ATG_CIS is a cell-based, multiplexed-readout assay that uses HepG2, a human liver cell line, with measurements taken at 24 hours after chemical dosing in a 24-well plate.ATG_C_EBP_CIS is one of 52 assay component(s) measured or calculated from the ATG_CIS assay. It is designed to make measurements of mRNA induction, a form of inducible reporter, as detected with fluorescence intensity signals by Reverse transcription polymerase chain reaction (RT-PCR) and Capillary electrophoresis technology.Data from the assay component ATG_C_EBP_CIS was analyzed into 1 assay endpoint. This assay endpoint, ATG_C_EBP_CIS, was analyzed with bidirectional fitting relative to DMSO as the negative control and baseline of activity. Using a type of inducible reporter, measures of mRNA for gain or loss-of-signal activity can be used to understand the reporter gene at the transcription factor-level as they relate to the gene CEBPB. Furthermore, this assay endpoint can be referred to as a primary readout, because this assay has produced multiple assay endpoints where this one serves a reporter gene function. To generalize the intended target to other relatable targets, this assay endpoint is annotated to the dna binding intended target family, where the subfamily is basic leucine zipper.
Human liver HepG2 cells are transiently transfected with multiple reporter transcription units (MRTUs) in 6-well plates using FuGene 6 reagent (Roche; 3 ml FuGene/1 mg DNA). The MRTU constructs are regulated by a cis-regulating element (promoter). […] A major difference between the CIS and TRANS system is that in CIS activities of endogenous TFs are measured, whereas the TRANS assay evaluates changes in activities of exogenous, chimeric NR-Gal4 proteins. […] At the end of 24 hour incubation, total RNA was isolated using TriZol reagent (Invitrogen). The isolated RNA is then reverse-transcribed using oligo(dT) primer and Mo-MLV reverse transcriptase (Invitrogen) with DNAse I (Ambion) treatment for 30 min. The one-tenth of the produced cDNA was amplified by PCR using Taq DNA polymerase (Invitrogen) and two reporter sequence-specific primers. The PCR products were fluorescently labeled by primer extension with 6-arboxyfluorescein (6-FAM) 5'-labeled reporter sequence-specific primer (2 min at 95 C, 20 s at 68 C and 10 min at 72 C) and these products were digested with 5U of HpaI (New England Biolabs) for 2h at 37 C. The fragments were purified using Qiaquick PCR columns (Qiagen), analyzed on an ABI 3130xL genetic analyzer (Applied Biosystems) with peak positions identified by using a set of X-rhodamine (ROX)-labeled MapMarker1000 molecular weight standards (BioVentures). The raw capillary electrophoresis data was processed using Attagraph software (Attagene).
Consider `N=C(N)c1ccc(OCCCCCOc2ccc(C(=N)N)cc2)cc1`, for which the result was inactive.

Consider `CC1=CC(=O)c2ccccc2C1=O`, for which the result was inactive.

In the case of `O=C(c1ccccc1)c1ccccc1`, the result was inactive.

With `CC(=O)CC(C)C`, the outcome was inactive.

With `Clc1ccc(Nc2nnc(Cc3ccncc3)c3ccccc23)cc1`, the outcome was inactive.

As to `Cc1[nH]nc2c1N=C(c1ccccc1Cl)c1cc([N+](=O)[O-])ccc1N2`, the result was inactive.

With `CC(C)(O)C(=O)c1ccccc1`, the outcome was inactive.

In the case of `CC(=O)Nc1ccc(O)cc1`, the outcome was inactive.

Turning to `Oc1cccc2c(O)cccc12`, the result was inactive.

On to `O=C(OC(=O)C(F)(F)C(F)(F)F)C(F)(F)C(F)(F)F`, for which the result was inactive.

Consider `O=C(CCCN1CCC(O)(c2ccc(Cl)cc2)CC1)c1ccc(F)cc1`, for which the outcome was inactive.

With `O=C(CC(=O)C(F)(F)C(F)(F)C(F)(F)F)c1cccs1`, the AC50 – broadly, the midpoint of the concentration-response curve, whichever way the signal moves – is 66 µM (active) and the outcome was inactive.

Take `C=CCOCC(CO)(CO)CO`: the outcome was inactive.

`O=C1NS(=O)(=O)c2ccccc21`: the outcome was inactive.

Consider `O=P(O)(O)CCC(F)(F)C(F)(F)C(F)(F)C(F)(F)C(F)(F)C(F)(F)F`, for which the result was inactive.

As to `C=COC(=O)C(C)(C)CCCCCC`, the outcome was inactive.

In the case of `O=C1OC2(c3ccccc31)c1cc(I)c(O)c(I)c1Oc1c2cc(I)c(O)c1I`, the outcome was inactive.

For `O=C(Nc1cccc([N+](=O)[O-])c1)c1cc2ccccc2cc1O`, the result was inactive.

In the case of `CCCCN(C)C`, the outcome was inactive.

As to `CCCCC(CC)C(=O)OCCOCCOCCOCCOC(=O)C(CC)CCCC` (stereo not given), the result was inactive.

For `COC(=O)C(F)(F)C(F)(F)C(F)(F)F`, the result was inactive.

For the compound `c1ccc(CNc2ncnc3c2ncn3C2CCCCO2)cc1` (stereo not given), the result was inactive.

As for `Cc1ccc(C)c(S(=O)(=O)O)c1`, the result was inactive.

Take `FC(OC(F)(F)C(F)(F)C(F)(F)F)C(F)(F)F` (stereo not given): the outcome was inactive.

Take `CCCCCCC(C)(C)C(=O)O`: the result was inactive.

As to `C[C@]12CC[C@@H]3c4ccc(O)cc4CC[C@H]3[C@@H]1CC[C@@H]2OC(=O)CCC1CCCC1`, the AC50 is 137 µM (active).

Take `O=C(Nc1ccc(Cl)c(Cl)c1)c1cc(Cl)cc(Cl)c1O`: the result was inactive.

On to `Nc1cc(Cl)c(-c2cc(Cl)c(N)cc2Cl)cc1Cl`, for which the result was inactive.

Regarding `c1cc2cccc3c4cccc5cccc(c(c1)c23)c54`, the result was inactive.

For `CCOC=O`, the outcome was inactive.

As for `NCc1cccc(CN)c1`, the outcome was inactive.

Regarding `Cn1sccc1=O`, the half-maximal activity concentration (AC50) is 161 µM (active).

As for `COc1cc([N+](=O)[O-])ccc1N`, the outcome was inactive.

For the compound `O=C(C=C(O)C(F)(F)F)C(F)(F)F`, the outcome was inactive.

As for `O=C(NO)c1ccccc1`, the result was inactive.

Consider `Cc1cc(Cc2cc(C)cc(C(C)(C)C)c2O)c(O)c(C(C)(C)C)c1`, for which the AC50 is 31.8 µM (active).

With `CNNCc1ccc(C(=O)NC(C)C)cc1`, the result was inactive.

`CCc1ccccc1O`: the result was inactive.

For the compound `O=C1c2ccc(O)c(O)c2C(=O)c2c(O)ccc(O)c21`, the result was inactive.
